Reference: PubChem BioAssay (EPA / NIEHS)
“And” between values parts separate entries of the source, which are not always exact repeats. Identical values can stand only once. A structure can be active in one record and inactive in another. The source made the active and inactive calls. Rule for the calls: active = hit-call score of the fitted dose curve at least 0.9, where 1 is the maximum; inactive = score below 0.9.

Legend:
[1] = target: Bile acid receptor (Homo sapiens) (UniProt Q96RI1); experiment: ATG_IR1_CIS: Attagene CIS-FACTORIAL HepG2 Assay for human Nuclear Receptor Subfamily 1 Group H Member 4 (NR1H4), IR1 submotif (AID 2282946); details: IR1 reporter transcription, actives raise or lower the signal
Procedure, shortened: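 Cells (human HepG2) carry transiently transfected cis-promoter reporter transcription units. Compounds are incubated 24 h, total RNA is reverse-transcribed and amplified, and labelled fragments are resolved by capillary electrophoresis. Curves use DMSO as baseline.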

[2] = ATG_GRE_CIS: Attagene CIS-FACTORIAL HepG2 Assay for human Glucocorticoid Response Elements (GRE) (AID 2282947); details: HepG2 GRE cis-reporter, Attagene multiplex mRNA; actives raise or lower the signal
Procedure, shortened: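 Transient MRTU transfection of human HepG2 liver cells; cis-regulated reporters report endogenous factors. 24 h dosing → RNA isolation → RT-PCR → 6-FAM primer extension → HpaI cut → CE fragment analysis. Bidirectional fit, DMSO negative control.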

[3] = ATG_ISRE_CIS: Attagene CIS-FACTORIAL HepG2 Assay for human Interferon Regulatory Factor 1 (IRF1) binding to an Interferon-Stimulated Response Element (ISRE) (AID 2282948); details: HepG2 ISRE cis-reporter (Attagene), mRNA transcription readout; actives raise or lower the signal
Procedure, shortened: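 Transiently transfected HepG2 cells carrying cis-element reporter units, dosed 24 hours. Reporter mRNA quantified by RT-PCR, fluorescent primer extension, HpaI digestion and capillary electrophoresis. Bidirectional fitting relative to DMSO.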

[4] = ATG_M_32_CIS: Attagene CIS-FACTORIAL HepG2 Assay for M32 Transcription Factor (Internal Marker) (AID 2282949); details: HepG2 Attagene cis-factorial M32 reporter, mRNA; actives raise or lower the signal;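 note: background control marker of the multiplexed CIS panel rather than a real target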
Procedure, shortened: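 Fluorescent capillary electrophoresis peaks of HpaI-digested, FAM-labelled RT-PCR reporter products give the signal. Source: transiently transfected human liver HepG2 cells, 24 h after chemical dosing; bidirectional fitting against DMSO.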

[5] = ATG_M_06_CIS: Attagene CIS-FACTORIAL HepG2 Assay for M06 Transcription Factor (Internal Marker) (AID 2282950); details: HepG2 Attagene CIS-FACTORIAL M06 internal marker reporter; actives raise or lower the signal
Procedure, shortened: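 Internal background marker within multiplexed cis-reporter HepG2 system. Cells transiently transfected, dosed 24 h; reporter mRNA measured by RT-PCR, HpaI digestion and capillary electrophoresis. Bidirectional fit relative to DMSO.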

[6] = target: Hypoxia-inducible factor 1-alpha (Homo sapiens) (UniProt Q16665); experiment: ATG_HIF1a_CIS: Attagene CIS-FACTORIAL HepG2 Assay for human Hypoxia Inducible Factor 1 (HIF1A) (AID 2282951); details: HepG2 Attagene cis-factorial HIF1a reporter transcription; actives raise or lower the signal
Procedure, shortened: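 In this multiplexed cell assay, HepG2 cells bearing transfected cis reporters are dosed for 24 h and reporter mRNA is read by RT-PCR plus capillary electrophoresis; signal increases and decreases are both scored against DMSO.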

[7] = target: Hepatocyte nuclear factor 6 (Homo sapiens) (UniProt Q9UBC0); experiment: ATG_HNF6_CIS: Attagene CIS-FACTORIAL HepG2 Assay for human Hepatocyte Nuclear Factor 6 (HNF6) (AID 2282952); details: HepG2 Attagene cis-factorial HNF6 reporter transcription; actives raise or lower the signal
Procedure, shortened: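 Cells are HepG2 carrying transiently transfected cis-promoter reporter units. Treatment lasts 24 h, after which reporter transcripts are reverse-transcribed, amplified, FAM-labelled and sized by capillary electrophoresis. DMSO serves as baseline.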

[8] = target: Heat shock factor protein 1 (Homo sapiens) (UniProt Q00613); experiment: ATG_HSE_CIS: Attagene CIS-FACTORIAL HepG2 Assay for human Heat Shock Transcription Factor 1 (HSE) (AID 2282953); details: HepG2 HSE cis-reporter, Attagene RNA transcription; actives raise or lower the signal
Procedure, shortened: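 HepG2 cells transfected with cis-promoter reporter units sensing endogenous transcription factor activity; reporter mRNA quantified 24 h post-dose by RT-PCR and capillary electrophoresis of 6-FAM-labelled products. Bidirectional fitting against DMSO.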

[9] = ATG_MRE_CIS: Attagene CIS-FACTORIAL HepG2 Assay for human Metal Responsive Element (MRE) (AID 2282954); details: HepG2 MRE cis-reporter transcription, Attagene multiplex; actives raise or lower the signal
Procedure, shortened: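 Transient MRTU transfection of HepG2 (FuGene 6); 24 h dosing; total RNA → oligo(dT) RT, PCR, 6-FAM primer extension, HpaI cut, CE. Bidirectional fit vs DMSO.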

[10] = target: Paired box protein Pax-6 (Homo sapiens) (UniProt P26367); experiment: ATG_Pax6_CIS: Attagene CIS-FACTORIAL HepG2 Assay for human Paired Box 6 (PAX6) (AID 2282956); details: HepG2 CIS-FACTORIAL PAX6 reporter transcription, RNA readout; actives raise or lower the signal
Procedure, shortened: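 HepG2 cells transiently transfected with cis-promoter-driven multiplexed reporter units sensing endogenous transcription factor activity; 24 h chemical exposure. Reporter mRNA quantified by RT-PCR, 6-FAM labelling, HpaI digestion and capillary electrophoresis; bidirectional fit versus DMSO baseline.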

[11] = ATG_PXRE_CIS: Attagene CIS-FACTORIAL HepG2 Assay for human Pregnane X Receptor Element (PXRE) (AID 2282957); details: HepG2 Attagene CIS-FACTORIAL PXRE reporter, mRNA; actives raise or lower the signal
Procedure, shortened: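 Multiplexed cis-reporter assay in transiently transfected human HepG2 cells; 24 h chemical exposure. Reporter transcripts quantified by RT-PCR with fluorescent labeling and capillary electrophoresis.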

[12] = ATG_PPRE_CIS: Attagene CIS-FACTORIAL HepG2 Assay for human Peroxisome Proliferator-activated Response Element (PPRE) (AID 2282958); details: HepG2 PPRE cis-element reporter, Attagene transcription factor profiling; actives raise or lower the signal
Procedure, shortened: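 Multiplexed reporter transcription units under cis-regulatory promoters were transfected into HepG2 cells to capture endogenous factor activity. A 24 h incubation preceded RNA isolation and fluorescent RT-PCR fragment analysis.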

[13] = ATG_RORE_CIS: Attagene CIS-FACTORIAL HepG2 Assay for human RAR-related Orphan Receptor Element (RORE) (AID 2282959); details: HepG2 Attagene cis-factorial RORE reporter, mRNA; actives raise or lower the signal
Procedure, shortened: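 Fluorescence intensity of reporter-specific cDNA fragments, separated by capillary electrophoresis, gives the signal. Source: HepG2 liver cells transiently transfected with cis-element reporters and exposed 24 h; DMSO-normalized bidirectional fit.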

[14] = ATG_Sox_CIS: Attagene CIS-FACTORIAL HepG2 Assay for human SRY-box transcription factor (SOX) (AID 2282960); details: HepG2 Attagene cis-factorial SOX reporter, mRNA; actives raise or lower the signal
Procedure, shortened: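 After 24 h of chemical treatment, transfected HepG2 reporter cells are lysed for total RNA. Transcript levels come from RT-PCR with labelled primer extension and capillary electrophoresis, analysed bidirectionally versus DMSO.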

[15] = ATG_SREBP_CIS: Attagene CIS-FACTORIAL HepG2 Assay for human Sterol Regulatory Element Binding (SREBP) (AID 2282962); details: HepG2 Attagene cis-factorial SREBP reporter, mRNA; actives raise or lower the signal
Procedure, shortened: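 HepG2 cells transiently transfected with multiplexed cis-promoter reporter units sensing endogenous transcription factors; reporter mRNA measured 24 h after dosing by RT-PCR, 6-FAM labeling, HpaI digestion and capillary electrophoresis. Bidirectional fit versus DMSO.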

[16] = target: Signal transducer and activator of transcription 3 (Homo sapiens) (UniProt P40763); experiment: ATG_STAT3_CIS: Attagene CIS-FACTORIAL HepG2 Assay for human Signal Transducer and Activator of Transcription 3 (STAT3) (AID 2282963); details: HepG2, Attagene cis-factorial STAT3 reporter transcription; actives raise or lower the signal
Procedure, shortened: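 Endogenous STAT3-responsive cis-element activity was read in transiently transfected HepG2 cells after 24 h treatment. Reporter transcripts were quantified via RT-PCR and capillary electrophoresis, with DMSO as negative control and bidirectional curve fitting.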

[17] = ATG_TA_CIS: Attagene CIS-FACTORIAL HepG2 Assay for human TA Basal Promoter (AID 2282964); details: HepG2 Attagene CIS-factorial TA basal promoter reporter; actives raise or lower the signal
Procedure, shortened: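 HepG2 cells transiently transfected with multiple reporter units under cis promoter elements, reporting endogenous transcription factor activity; this endpoint tracks the TA basal promoter as background control. Reporter mRNA after 24 h dosing measured by RT-PCR/capillary electrophoresis; bidirectional fits versus DMSO.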

[18] = ATG_TCF_b_cat_CIS: Attagene CIS-FACTORIAL HepG2 Assay for human T-Cell-Factor with beta-catenin (TCF/b-cat) (AID 2282965); details: HepG2 TCF/beta-catenin cis-reporter transcription, actives raise or lower the signal
Procedure, shortened: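 Measured: reporter mRNA in HepG2 transiently transfected with cis-promoter reporter units, 24 h after chemical addition. Fitting was bidirectional, DMSO as negative control.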

[19] = ATG_PBREM_CIS: Attagene CIS-FACTORIAL HepG2 Assay for human Phenobarbital-responsive Enhancer Module (PBREM) (AID 2282955); details: HepG2 PBREM cis-reporter, Attagene multiplexed transcription; actives raise or lower the signal
Procedure, shortened: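 After a 24 h incubation with test chemical, transfected HepG2 cells yield total RNA; reporter-specific RT-PCR products are fluorescently labelled, HpaI-digested and resolved by capillary electrophoresis against ROX size standards.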

[20] = target: Transcription factor Sp1 (Homo sapiens) (UniProt P08047); experiment: ATG_Sp1_CIS: Attagene CIS-FACTORIAL HepG2 Assay for human Specificity Protein 1 (Sp1) (AID 2282961); details: HepG2 Sp1 cis-reporter transcription, actives raise or lower the signal
Procedure, shortened: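 Sp1-driven reporter mRNA, read as capillary electrophoresis fluorescence after RT-PCR, in transiently transfected HepG2 cells dosed for 24 h; signal change in either direction relative to DMSO.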

Measured: AC50

Chain of Hepatocyte nuclear factor 6 (Homo sapiens) (Q9UBC0 whole entry, looked up): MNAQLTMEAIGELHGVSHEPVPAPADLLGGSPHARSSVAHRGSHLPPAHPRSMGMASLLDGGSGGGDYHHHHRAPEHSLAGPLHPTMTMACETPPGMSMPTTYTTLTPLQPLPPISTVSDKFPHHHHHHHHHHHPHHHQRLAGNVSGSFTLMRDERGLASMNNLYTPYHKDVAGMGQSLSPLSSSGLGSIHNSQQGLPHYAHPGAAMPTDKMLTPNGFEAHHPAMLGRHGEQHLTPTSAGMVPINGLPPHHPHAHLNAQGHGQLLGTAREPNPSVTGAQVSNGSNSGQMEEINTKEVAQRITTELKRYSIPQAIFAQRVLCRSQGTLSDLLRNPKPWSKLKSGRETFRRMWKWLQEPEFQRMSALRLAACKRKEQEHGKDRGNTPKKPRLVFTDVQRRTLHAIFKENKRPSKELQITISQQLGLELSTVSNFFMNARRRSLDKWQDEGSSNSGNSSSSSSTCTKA
Chain of Hypoxia-inducible factor 1-alpha (Homo sapiens) (Q16665 whole entry, looked up): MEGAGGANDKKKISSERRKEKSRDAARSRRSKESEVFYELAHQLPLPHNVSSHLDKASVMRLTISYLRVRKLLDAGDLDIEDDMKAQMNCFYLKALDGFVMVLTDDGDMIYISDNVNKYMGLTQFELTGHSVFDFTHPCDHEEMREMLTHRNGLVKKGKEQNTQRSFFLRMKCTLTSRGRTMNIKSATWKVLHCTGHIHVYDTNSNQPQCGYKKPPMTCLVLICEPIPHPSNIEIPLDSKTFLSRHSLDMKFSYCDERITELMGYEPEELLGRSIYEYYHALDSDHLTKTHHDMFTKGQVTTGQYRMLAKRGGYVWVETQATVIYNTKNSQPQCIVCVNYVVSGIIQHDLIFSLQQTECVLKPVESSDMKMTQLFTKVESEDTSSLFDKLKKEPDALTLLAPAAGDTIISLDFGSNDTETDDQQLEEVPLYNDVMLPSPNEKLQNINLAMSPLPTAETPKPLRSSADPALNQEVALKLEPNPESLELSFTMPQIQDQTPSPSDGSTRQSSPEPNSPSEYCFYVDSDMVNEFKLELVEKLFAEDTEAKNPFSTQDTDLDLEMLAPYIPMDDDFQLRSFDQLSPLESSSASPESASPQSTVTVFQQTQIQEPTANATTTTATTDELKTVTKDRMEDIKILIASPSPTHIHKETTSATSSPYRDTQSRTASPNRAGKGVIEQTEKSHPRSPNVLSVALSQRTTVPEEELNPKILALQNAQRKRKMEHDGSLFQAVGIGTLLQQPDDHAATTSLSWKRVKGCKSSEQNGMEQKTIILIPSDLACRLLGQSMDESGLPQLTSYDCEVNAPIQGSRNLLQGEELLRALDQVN
Chain of Heat shock factor protein 1 (Homo sapiens) (Q00613 whole entry, looked up): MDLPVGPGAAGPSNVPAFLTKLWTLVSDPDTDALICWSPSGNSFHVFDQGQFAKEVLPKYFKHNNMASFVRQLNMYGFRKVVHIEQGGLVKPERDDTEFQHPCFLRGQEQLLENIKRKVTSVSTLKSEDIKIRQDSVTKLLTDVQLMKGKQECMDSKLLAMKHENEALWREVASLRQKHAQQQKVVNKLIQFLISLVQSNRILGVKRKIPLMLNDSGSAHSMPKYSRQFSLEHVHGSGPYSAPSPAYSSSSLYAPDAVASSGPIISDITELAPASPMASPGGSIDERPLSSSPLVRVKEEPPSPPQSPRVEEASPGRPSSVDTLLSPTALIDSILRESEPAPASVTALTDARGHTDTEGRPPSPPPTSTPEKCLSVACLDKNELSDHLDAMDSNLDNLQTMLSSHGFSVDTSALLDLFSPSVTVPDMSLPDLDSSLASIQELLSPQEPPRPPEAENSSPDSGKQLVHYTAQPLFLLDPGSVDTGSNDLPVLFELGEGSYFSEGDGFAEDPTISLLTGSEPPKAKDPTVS
Chain of Paired box protein Pax-6 (Homo sapiens) (P26367 whole entry, looked up): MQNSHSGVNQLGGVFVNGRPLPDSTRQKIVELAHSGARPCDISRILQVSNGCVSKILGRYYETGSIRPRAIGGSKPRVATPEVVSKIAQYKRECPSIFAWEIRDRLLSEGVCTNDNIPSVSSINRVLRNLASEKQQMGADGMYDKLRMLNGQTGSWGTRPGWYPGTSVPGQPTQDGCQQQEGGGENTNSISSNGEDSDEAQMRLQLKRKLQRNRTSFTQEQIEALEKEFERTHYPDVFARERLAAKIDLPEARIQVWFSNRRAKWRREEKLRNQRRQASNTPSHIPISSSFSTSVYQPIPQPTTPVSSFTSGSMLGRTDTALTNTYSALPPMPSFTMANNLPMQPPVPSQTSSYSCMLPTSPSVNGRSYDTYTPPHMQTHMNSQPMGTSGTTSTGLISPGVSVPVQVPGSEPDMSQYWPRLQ
Chain of Signal transducer and activator of transcription 3 (Homo sapiens) (P40763 whole entry, looked up): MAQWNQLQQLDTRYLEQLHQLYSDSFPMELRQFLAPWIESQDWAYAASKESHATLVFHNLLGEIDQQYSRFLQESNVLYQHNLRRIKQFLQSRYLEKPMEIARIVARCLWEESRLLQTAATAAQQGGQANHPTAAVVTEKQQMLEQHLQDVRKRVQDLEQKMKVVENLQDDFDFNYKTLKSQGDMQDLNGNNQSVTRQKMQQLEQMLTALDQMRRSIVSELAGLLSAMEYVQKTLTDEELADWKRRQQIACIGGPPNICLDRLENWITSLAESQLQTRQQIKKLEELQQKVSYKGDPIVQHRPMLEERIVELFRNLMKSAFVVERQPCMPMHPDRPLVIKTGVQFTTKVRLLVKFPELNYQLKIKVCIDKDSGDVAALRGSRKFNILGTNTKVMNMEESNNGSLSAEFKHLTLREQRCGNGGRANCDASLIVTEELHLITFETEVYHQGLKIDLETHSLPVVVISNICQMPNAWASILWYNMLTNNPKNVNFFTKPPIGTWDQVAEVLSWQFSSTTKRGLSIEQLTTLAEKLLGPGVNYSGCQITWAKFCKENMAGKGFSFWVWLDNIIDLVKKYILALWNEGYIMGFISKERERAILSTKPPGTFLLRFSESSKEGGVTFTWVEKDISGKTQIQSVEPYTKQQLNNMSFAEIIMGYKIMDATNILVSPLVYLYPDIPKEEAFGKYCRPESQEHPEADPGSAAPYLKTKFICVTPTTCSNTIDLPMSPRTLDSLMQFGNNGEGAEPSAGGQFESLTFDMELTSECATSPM
Chain of Transcription factor Sp1 (Homo sapiens) (P08047 whole entry, looked up): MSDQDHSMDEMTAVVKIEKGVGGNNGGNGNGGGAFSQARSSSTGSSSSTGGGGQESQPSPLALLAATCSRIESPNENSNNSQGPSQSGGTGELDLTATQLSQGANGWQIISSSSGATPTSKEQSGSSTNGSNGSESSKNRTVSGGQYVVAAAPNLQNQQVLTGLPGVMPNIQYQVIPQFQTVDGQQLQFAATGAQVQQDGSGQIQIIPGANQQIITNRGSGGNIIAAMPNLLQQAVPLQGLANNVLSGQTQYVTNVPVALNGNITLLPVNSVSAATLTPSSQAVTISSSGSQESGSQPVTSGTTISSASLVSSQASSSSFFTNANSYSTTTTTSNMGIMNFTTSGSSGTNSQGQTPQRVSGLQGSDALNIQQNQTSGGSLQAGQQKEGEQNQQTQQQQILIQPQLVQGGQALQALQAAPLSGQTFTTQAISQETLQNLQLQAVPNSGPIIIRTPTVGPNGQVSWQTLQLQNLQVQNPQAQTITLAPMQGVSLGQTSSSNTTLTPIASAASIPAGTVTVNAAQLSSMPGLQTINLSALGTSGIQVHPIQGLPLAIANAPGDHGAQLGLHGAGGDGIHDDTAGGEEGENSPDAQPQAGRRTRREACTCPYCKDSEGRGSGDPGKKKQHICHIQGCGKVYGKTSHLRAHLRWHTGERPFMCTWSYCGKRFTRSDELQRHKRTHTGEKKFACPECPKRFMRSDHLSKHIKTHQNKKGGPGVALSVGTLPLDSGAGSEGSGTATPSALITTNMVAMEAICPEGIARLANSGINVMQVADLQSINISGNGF
Chain of Bile acid receptor (Homo sapiens) (Q96RI1 whole entry, looked up, the tested form may be a part): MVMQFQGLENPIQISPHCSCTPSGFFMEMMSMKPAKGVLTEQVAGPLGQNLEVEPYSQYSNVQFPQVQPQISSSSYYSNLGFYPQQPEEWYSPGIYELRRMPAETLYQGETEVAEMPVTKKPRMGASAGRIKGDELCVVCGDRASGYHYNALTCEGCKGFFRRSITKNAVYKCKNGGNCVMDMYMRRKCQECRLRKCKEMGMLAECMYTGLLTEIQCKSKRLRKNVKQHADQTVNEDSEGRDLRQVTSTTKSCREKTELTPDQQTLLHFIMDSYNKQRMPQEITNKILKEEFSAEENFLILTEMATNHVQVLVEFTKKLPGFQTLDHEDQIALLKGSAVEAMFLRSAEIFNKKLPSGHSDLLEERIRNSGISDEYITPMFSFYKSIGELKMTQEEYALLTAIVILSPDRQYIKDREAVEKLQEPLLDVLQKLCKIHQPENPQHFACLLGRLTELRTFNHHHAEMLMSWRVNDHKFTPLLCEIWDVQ

CC[C@H](NC(=O)c1cc(F)ccc1NS(=O)(=O)c1cccc2cccnc12)c1ccccc1
active: [11] 14.4 nM | [15] 27.1 µM
not listed: [19] | [20]
inactive: all other assays above

O=C1O[C@H]([C@@H](O)CO)C(O)=C1O
active: [11] 184 µM and 54.4 µM
not listed: [1]
inactive: all other assays above

CCCCCCCC[Si](OCC)(OCC)OCC
active: [2] 127 µM | [3] 41.8 µM | [6] 57.3 µM and 26.4 µM | [11] 8.67 µM [middle of 4 runs] | [12] 62.9 µM and 70.5 µM | [14] 147 µM | [15] 100 µM | [18] 68.9 µM and 100 µM
inactive: [2] | [3] | [4] | [5] | [6] | [7] | [8] | [9] | [10] | [12] | [13] | [14] | [15] | [16] | [17] | [18]
